PubChem BioAssay (NCI)
About 83,000 compounds went through this panel and 20% of them were active in at least one assay; those are over-represented in the sample as a whole.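 The endpoint reported here, percent growth, reads 100 for growth as untreated, 0 for no net growth and -100 for all cells dead.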 Calls of active or inactive are those of the source. The calls were made as follows: active = growth percent below 10; inactive = the rest.

How the values were obtained:
Assay in all cases: NCI-60 one-dose screen, 48 h (100 = growth as untreated, 0 = no growth, -100 = all killed)
Details in all cases: 10 µM unless noted
HCT-15 colon = system: HCT-15 colon
HT29 colon = system: HT29 colon
SNB-75 CNS = system: SNB-75 CNS
SNB-19 CNS = system: SNB-19 CNS
U251 CNS = system: U251 CNS
PC-3 prostate = system: PC-3 prostate
SK-MEL-5 melanoma = system: SK-MEL-5 melanoma
UACC-62 melanoma = system: UACC-62 melanoma
LOX IMVI melanoma = system: LOX IMVI melanoma
SK-MEL-28 melanoma = system: SK-MEL-28 melanoma
EKVX NSCLC = system: EKVX NSCLC
SN12C renal = system: SN12C renal
UO-31 renal = system: UO-31 renal
TK-10 renal = system: TK-10 renal
ACHN renal = system: ACHN renal
CAKI-1 renal = system: CAKI-1 renal
A498 renal = system: A498 renal
CCRF-CEM leukemia = system: CCRF-CEM leukemia
MOLT-4 leukemia = system: MOLT-4 leukemia

Measured: growth

CC1=CC2c3oc(-c4ccccc4)c(C(=O)c4ccccc4)c3CNC2C=C1 (stereo unspecified)
inactive: HCT-15 colon 97.2% | HT29 colon 84.2% | SNB-75 CNS 79.7% | SNB-19 CNS 91.6% | U251 CNS 80.7% | PC-3 prostate 94% | SK-MEL-5 melanoma 103% | UACC-62 melanoma 87.9% | LOX IMVI melanoma 86.2% | SK-MEL-28 melanoma 111% | EKVX NSCLC 107% | SN12C renal 88.5% | UO-31 renal 72.2% | TK-10 renal 96% | ACHN renal 87.4% | CAKI-1 renal 94.8% | A498 renal 100% | CCRF-CEM leukemia 76.1% | MOLT-4 leukemia 101%

C=CCN(/C=C1/C(=O)O[C@H](COC)[C@@]2(C)C1=C(O)C(=O)C1=C2[C@H](OC(C)=O)C[C@]2(C)C(=O)CC[C@@H]12)CC=C
inactive: HCT-15 colon 24.2% | HT29 colon 13.7% | SNB-19 CNS 26.2% | U251 CNS 21.1% | PC-3 prostate 18.6% | LOX IMVI melanoma 20.3% | SK-MEL-28 melanoma 24.4% | EKVX NSCLC 21.8% | SN12C renal 30.2% | ACHN renal 24.7% | CCRF-CEM leukemia 12.8%
active: SNB-75 CNS -25.3% | SK-MEL-5 melanoma 7.65% | UACC-62 melanoma -21% | UO-31 renal 3.12% | TK-10 renal 3.59% | CAKI-1 renal 8.92% | A498 renal -66.8% | MOLT-4 leukemia -2.31%

O=C1CCC(=O)CC1
inactive: HCT-15 colon 102% | HT29 colon 102% | SNB-75 CNS 88.8% | SNB-19 CNS 93.9% | U251 CNS 99.4% | PC-3 prostate 92.7% | SK-MEL-5 melanoma 109% | UACC-62 melanoma 99% | LOX IMVI melanoma 101% | SK-MEL-28 melanoma 112% | EKVX NSCLC 98.8% | SN12C renal 90% | UO-31 renal 86.4% | TK-10 renal 96.4% | ACHN renal 109% | CAKI-1 renal 96.5% | A498 renal 104% | MOLT-4 leukemia 101%

CN(C)CCOC(=O)Nc1nc2ccc(Sc3ccccc3)cc2[nH]1
inactive: HCT-15 colon 33.2% | SNB-19 CNS 36.4% | U251 CNS 26.5% | PC-3 prostate 28% | SK-MEL-5 melanoma 19.3% | UACC-62 melanoma 42.4% | LOX IMVI melanoma 32.1% | SK-MEL-28 melanoma 63.7% | EKVX NSCLC 47.1% | SN12C renal 40.5% | UO-31 renal 31.5% | TK-10 renal 49.4% | ACHN renal 46.2% | CAKI-1 renal 33.9% | CCRF-CEM leukemia 22.4% | MOLT-4 leukemia 41%
active: HT29 colon 1.58% | SNB-75 CNS -10.2% | A498 renal -3.9%

CNC(=O)c1ccccc1Nc1nc(Nc2ccc3c(c2OC)CCC[C@H](N2CCN(CCO)CC2)C3)ncc1Cl
active: HCT-15 colon 0.498% | HT29 colon -44.3% | SNB-75 CNS -5.43% | U251 CNS -19.4% | SK-MEL-5 melanoma -92.4% | UACC-62 melanoma -45% | LOX IMVI melanoma -89.6% | SK-MEL-28 melanoma -77.1% | SN12C renal 7.63% | UO-31 renal 6.91% | ACHN renal 5.75% | CAKI-1 renal -26.6% | A498 renal -64.3% | CCRF-CEM leukemia 7.29% | MOLT-4 leukemia -23.5%
inactive: SNB-19 CNS 18.8% | PC-3 prostate 22.9% | EKVX NSCLC 11.8% | TK-10 renal 26.2%

COc1ccc(COc2cc3oc(=O)c4cc(C(C)O)ccc4c3cc2OC)cc1 (stereo unspecified)
inactive: HCT-15 colon 36.6% | HT29 colon 30.1% | SNB-75 CNS 13.7% | SNB-19 CNS 31.9% | U251 CNS 46.5% | PC-3 prostate 53% | SK-MEL-5 melanoma 56.3% | UACC-62 melanoma 50.4% | LOX IMVI melanoma 76.3% | SK-MEL-28 melanoma 56.3% | EKVX NSCLC 68.9% | SN12C renal 68.5% | UO-31 renal 64.5% | TK-10 renal 73.5% | ACHN renal 48.4% | CAKI-1 renal 55.9% | A498 renal 84.6% | CCRF-CEM leukemia 77.1% | MOLT-4 leukemia 54.5%

CCn1cc(-c2ccnc3[nH]c(-c4cccc(CN(C)C)c4)cc23)c(-c2ccc(NC(=O)N(C)C)cc2)n1
active: HT29 colon -7.89% | SNB-75 CNS -52.6% | LOX IMVI melanoma -76.9% | UO-31 renal -10.7% | CAKI-1 renal 6.96% | A498 renal -34.1% | CCRF-CEM leukemia 4.15% | MOLT-4 leukemia 7.17%
inactive: HCT-15 colon 24.6% | SNB-19 CNS 55% | U251 CNS 38.2% | PC-3 prostate 30.6% | SK-MEL-5 melanoma 37.5% | UACC-62 melanoma 39.9% | SK-MEL-28 melanoma 45.2% | EKVX NSCLC 55.4% | SN12C renal 24.1% | TK-10 renal 44.3% | ACHN renal 15.4%

C=CC(=O)Nc1cc2c(Nc3ccc(F)c(Cl)c3)ncnc2cc1OCCCN1CCOCC1
active: HCT-15 colon -32% | HT29 colon -74.9% | SNB-75 CNS -15.9% | UACC-62 melanoma -49.7% | LOX IMVI melanoma -87% | SK-MEL-28 melanoma -19% | SN12C renal 0.752% | UO-31 renal -12.8% | TK-10 renal -6.01% | ACHN renal 2.82% | CAKI-1 renal -5.99% | A498 renal -29.3% | CCRF-CEM leukemia 4.44% | MOLT-4 leukemia -6.89%
inactive: SNB-19 CNS 17.4% | U251 CNS 21.2% | PC-3 prostate 17.5% | SK-MEL-5 melanoma 48.7% | EKVX NSCLC 15.8%
